Assay results published in PubChem BioAssay (EPA / NIEHS).
Where “and” joins values, the source holds several entries; their conditions need not be identical. Equal entries are not always repeated. Results filed as inconclusive are left out. Some structures have more than one record in an assay (separate samples or runs), and their calls can disagree. Calls of active or inactive are those of the source. Rule for the calls: active = hit-call score of the fitted dose curve at least 0.9, where 1 is the maximum; inconclusive = response in the unintended direction; inactive = score below 0.9.

Legend:
[1] = target: rat Neurokinin-1 Receptor (NK1), Tacr1 (gene 24807) (UniProt P14600); assay: NVS_GPCR_rNK1: NovaScreen (NVS) G Protein-Coupled Receptor Assay for rat Neurokinin-1 Receptor (NK1) (AID 2283309)
Sequence of rat Neurokinin-1 Receptor (NK1), Tacr1 (gene 24807) (P14600 whole entry, looked up): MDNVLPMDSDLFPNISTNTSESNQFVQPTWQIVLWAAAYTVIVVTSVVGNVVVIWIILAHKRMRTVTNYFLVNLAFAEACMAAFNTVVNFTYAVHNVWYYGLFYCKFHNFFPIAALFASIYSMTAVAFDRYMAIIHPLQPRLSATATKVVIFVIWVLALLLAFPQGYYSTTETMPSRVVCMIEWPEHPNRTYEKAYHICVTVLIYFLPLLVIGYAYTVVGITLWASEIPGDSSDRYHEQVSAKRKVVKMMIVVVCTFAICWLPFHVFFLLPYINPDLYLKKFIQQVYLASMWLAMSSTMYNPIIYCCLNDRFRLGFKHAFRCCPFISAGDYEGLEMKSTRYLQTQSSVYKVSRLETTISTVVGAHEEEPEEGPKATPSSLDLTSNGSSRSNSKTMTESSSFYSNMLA
Procedure, shortened: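 Competitive radioligand binding to NK1 in rat submaxillary membranes, 1 h incubation, filtration and scintillation read-out. Compounds first screened at 25 uM in duplicate, then concentration-response for actives; signal loss relative to DMSO.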

[2] = target: rat Opioid Receptor, Non-selective Binding, Oprm1 (gene 25601) (UniProt P33535); assay: NVS_GPCR_rOpiate_NonSelective: NovaScreen (NVS) G Protein-Coupled Receptor Assay for rat Opioid Receptor, Non-selective Binding (AID 2283318)
Sequence of rat Opioid Receptor, Non-selective Binding, Oprm1 (gene 25601) (P33535 whole entry, looked up): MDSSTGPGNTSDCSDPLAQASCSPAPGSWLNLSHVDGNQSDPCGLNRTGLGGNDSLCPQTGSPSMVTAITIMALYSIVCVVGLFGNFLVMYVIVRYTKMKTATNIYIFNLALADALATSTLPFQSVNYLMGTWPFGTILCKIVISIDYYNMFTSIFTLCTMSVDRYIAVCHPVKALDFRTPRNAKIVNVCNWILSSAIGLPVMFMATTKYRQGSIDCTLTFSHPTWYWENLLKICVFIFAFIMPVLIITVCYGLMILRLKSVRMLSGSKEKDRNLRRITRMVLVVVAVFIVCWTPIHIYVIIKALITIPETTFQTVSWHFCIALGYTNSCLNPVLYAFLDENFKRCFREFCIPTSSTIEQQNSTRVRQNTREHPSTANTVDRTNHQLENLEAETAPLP
Procedure, shortened: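 Filter-based radioligand displacement using rat forebrain membrane preparations, measured 1.5 h post-dosing. Single-concentration duplicate screen at 25 uM, follow-up in concentration series; activity taken as signal loss relative to DMSO.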

[3] = tested on: NCBI gene 24521; assay: NVS_IC_rKATPCh: NovaScreen (NVS) Ion Channel Assay for rat Potassium Channel, ATP-Sensitive (KATPCh) (AID 2283319)
Procedure, shortened: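 Primary duplicate screen at 25 uM, then singleton concentration series to 50 uM maximum, in a rat cortex membrane radioligand displacement assay. Binding measured by filtration and scintillation 2 h post-dose; DMSO baseline.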

[4] = target: rat Neonicotinoid receptor (NNR), Chrna7 (gene 25302) (UniProt Q05941); assay: NVS_LGIC_rNNR_BungSens: NovaScreen (NVS) Ligand-Gated Ion Channel Assay for rat Neonicotinoid receptor (NNR) (AID 2283315)
Sequence of rat Neonicotinoid receptor (NNR), Chrna7 (gene 25302) (Q05941 whole entry, looked up): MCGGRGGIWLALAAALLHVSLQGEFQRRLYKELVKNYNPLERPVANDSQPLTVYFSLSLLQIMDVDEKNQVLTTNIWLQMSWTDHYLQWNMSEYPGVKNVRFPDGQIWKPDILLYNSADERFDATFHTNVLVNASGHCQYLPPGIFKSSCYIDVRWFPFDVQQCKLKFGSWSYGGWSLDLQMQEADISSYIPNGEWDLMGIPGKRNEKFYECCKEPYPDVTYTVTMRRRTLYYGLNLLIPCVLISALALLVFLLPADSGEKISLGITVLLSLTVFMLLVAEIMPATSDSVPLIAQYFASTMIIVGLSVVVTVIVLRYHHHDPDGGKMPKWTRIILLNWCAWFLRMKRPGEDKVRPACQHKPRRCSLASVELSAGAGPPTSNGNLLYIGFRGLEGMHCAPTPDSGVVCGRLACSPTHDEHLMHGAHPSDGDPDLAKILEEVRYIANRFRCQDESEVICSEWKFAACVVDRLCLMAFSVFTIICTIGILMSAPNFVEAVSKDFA
Procedure, shortened: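 Rat cortical membrane preparation incubated 2.5 h with tritiated or iodinated radioligand and test chemical. Bound radioactivity was filtered and counted by scintillation, and displacement was analysed against DMSO.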

[5] = target: Voltage-dependent N-type calcium channel subunit alpha-1B (Rattus norvegicus) (UniProt Q02294); assay: NVS_IC_rCaChN: NovaScreen (NVS) Ion Channel Assay for rat Calcium Channel, Type N (CaChN) (AID 2283317)
[6] = target: rat Somatostatin Receptor (SST), Sstr1 (gene 25033) (UniProt P28646); assay: NVS_GPCR_rSST: NovaScreen (NVS) G Protein-Coupled Receptor Assay for rat Somatostatin Receptor (SST) (AID 2283314)
Sequence of rat Somatostatin Receptor (SST), Sstr1 (gene 25033) (P28646 whole entry, looked up): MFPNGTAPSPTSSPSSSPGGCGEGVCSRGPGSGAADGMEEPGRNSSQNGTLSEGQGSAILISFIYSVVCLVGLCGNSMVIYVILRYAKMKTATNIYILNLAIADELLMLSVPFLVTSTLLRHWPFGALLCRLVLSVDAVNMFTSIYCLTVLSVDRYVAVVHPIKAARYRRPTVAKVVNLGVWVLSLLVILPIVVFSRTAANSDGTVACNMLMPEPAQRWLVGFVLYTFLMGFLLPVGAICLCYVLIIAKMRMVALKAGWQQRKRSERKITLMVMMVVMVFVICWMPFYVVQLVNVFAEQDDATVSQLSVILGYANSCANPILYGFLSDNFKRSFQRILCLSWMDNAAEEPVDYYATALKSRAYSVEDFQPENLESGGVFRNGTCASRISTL
Procedure, shortened: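 Single-concentration duplicate screen (25 uM), then concentration-response up to 50 uM for chemicals passing a threshold such as 30% inhibition. Membranes came from rat forebrain. Binding was measured 1 h post-dose by filter radiodetection and scintillation, relative to DMSO.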

[7] = target: rat Opioid Receptor, Non-selective Sodium (Na+) Binding, Oprm1 (gene 25601) (UniProt P33535); assay: NVS_GPCR_rOpiate_NonSelectiveNa: NovaScreen (NVS) G Protein-Coupled Receptor Assay for rat Opioid Receptor, Non-selective Sodium (Na+) Binding (AID 2283311)
Sequence of rat Opioid Receptor, Non-selective Sodium (Na+) Binding, Oprm1 (gene 25601) (P33535 whole entry, looked up): as the sequence (P33535 whole entry, looked up) above
Procedure, shortened: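 Filtration radioligand binding on rat forebrain membrane preparations, read 1.5 h after dosing. Single-concentration 25 µM primary screen in duplicate, followed by singleton concentration series to 50 µM max for actives; DMSO baseline.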

[8] = target: rat Vasopressin 1 Receptor (V1), Avpr1a (gene 25107) (UniProt P30560); assay: NVS_GPCR_rV1: NovaScreen (NVS) G Protein-Coupled Receptor Assay for rat Vasopressin 1 Receptor (V1) (AID 2283316)
Sequence of rat Vasopressin 1 Receptor (V1), Avpr1a (gene 25107) (P30560 whole entry, looked up): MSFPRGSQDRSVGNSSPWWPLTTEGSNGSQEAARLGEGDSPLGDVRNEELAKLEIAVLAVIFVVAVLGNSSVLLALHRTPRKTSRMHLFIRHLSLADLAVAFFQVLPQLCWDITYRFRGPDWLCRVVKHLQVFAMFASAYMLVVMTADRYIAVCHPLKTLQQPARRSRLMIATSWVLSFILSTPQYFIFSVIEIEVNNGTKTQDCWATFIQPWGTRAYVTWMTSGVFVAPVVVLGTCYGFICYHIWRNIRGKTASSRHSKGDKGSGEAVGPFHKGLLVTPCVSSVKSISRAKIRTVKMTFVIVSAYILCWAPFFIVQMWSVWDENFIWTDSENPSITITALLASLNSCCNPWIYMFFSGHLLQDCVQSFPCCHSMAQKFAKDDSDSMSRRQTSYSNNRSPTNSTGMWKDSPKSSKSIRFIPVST
Procedure, shortened: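 Concentration-response up to 50 uM for chemicals passing a threshold such as 30% inhibition in an initial duplicate 25 uM screen. Displacement of radioligand from rat liver membranes measured after 1.5 h by filtration and scintillation.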

[9] = target: rat Neurokinin-3 Receptor (NK3), Tacr3 (gene 24808) (UniProt P16177); assay: NVS_GPCR_rNK3: NovaScreen (NVS) G Protein-Coupled Receptor Assay for rat Neurokinin-3 Receptor (NK3) (AID 2283310)
Sequence of rat Neurokinin-3 Receptor (NK3), Tacr3 (gene 24808) (P16177 whole entry, looked up): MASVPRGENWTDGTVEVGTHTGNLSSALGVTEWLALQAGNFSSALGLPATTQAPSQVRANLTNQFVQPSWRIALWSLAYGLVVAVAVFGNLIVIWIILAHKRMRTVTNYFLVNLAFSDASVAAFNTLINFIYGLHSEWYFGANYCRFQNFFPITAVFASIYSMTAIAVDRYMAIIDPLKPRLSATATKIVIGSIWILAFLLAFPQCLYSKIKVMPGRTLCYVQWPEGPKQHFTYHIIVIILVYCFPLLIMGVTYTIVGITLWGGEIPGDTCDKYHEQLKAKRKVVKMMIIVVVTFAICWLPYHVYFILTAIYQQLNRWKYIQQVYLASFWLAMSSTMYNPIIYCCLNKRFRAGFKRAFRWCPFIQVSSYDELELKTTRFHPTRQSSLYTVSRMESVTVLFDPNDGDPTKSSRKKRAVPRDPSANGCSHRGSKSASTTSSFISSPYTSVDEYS
Method: NVS_GPCR_rNK3 is a biochemical, single-readout assay that uses extracted gene-proteins from Rat cortical membranes in a tissue-based cell-free assay. Measurements were taken 2 hours after chemical dosing in a 48-well plate.NVS_GPCR_rNK3 is one of one assay component(s) measured or calculated from the NVS_GPCR_rNK3 assay. It is designed to make measurements of radioligand binding, a form of binding reporter, as detected with scintillation counting signals by Filter-based radiodetection technology.Data from the assay component NVS_GPCR_rNK3 was analyzed into 1 assay endpoint. This assay endpoint, NVS_GPCR_rNK3, was analyzed in the positive analysis fitting direction relative to DMSO as the negative control and baseline of activity. Using a type of binding reporter, loss-of-signal activity can be used to understand changes in the binding as they relate to the gene Tacr3. Furthermore, this assay endpoint can be referred to as a primary readout, because the performed assay has only produced 1 assay endpoint. To generalize the intended target to other relatable targets, this assay endpoint is annotated to the gpcr intended target family, where the subfamily is rhodopsin-like receptor.
Binding assays used specific radioligands (tritiated, iodinated) with non-radioactive competitive displacement ligands in agonist or antagonist protocols (as indicated) and various reference compounds and inhibitors to titrate specific binding to receptors and transporters. Most enzyme assays (CYPs, kinases, phosphatases, proteases, HDACs) used recombinant protein and specific substrates (fluorescence mostly, some colorimetric and radioactive) and inhibitors, followed by a biochemical separation of substrate and product. All assays for the biochemical HTS were initially run in duplicate at a single concentration (10 uM for CYP450 assays and 25 uM for all others). […]

[10] = target: human Neonicotinoid receptor (NNR), CHRNA2 (gene 1135) (UniProt Q15822); assay: NVS_LGIC_hNNR_NBungSens: NovaScreen (NVS) Ligand-Gated Ion Channel Assay for human Neonicotinoid receptor (NNR) (AID 2283313)
Sequence of human Neonicotinoid receptor (NNR), CHRNA2 (gene 1135) (Q15822 whole entry, looked up): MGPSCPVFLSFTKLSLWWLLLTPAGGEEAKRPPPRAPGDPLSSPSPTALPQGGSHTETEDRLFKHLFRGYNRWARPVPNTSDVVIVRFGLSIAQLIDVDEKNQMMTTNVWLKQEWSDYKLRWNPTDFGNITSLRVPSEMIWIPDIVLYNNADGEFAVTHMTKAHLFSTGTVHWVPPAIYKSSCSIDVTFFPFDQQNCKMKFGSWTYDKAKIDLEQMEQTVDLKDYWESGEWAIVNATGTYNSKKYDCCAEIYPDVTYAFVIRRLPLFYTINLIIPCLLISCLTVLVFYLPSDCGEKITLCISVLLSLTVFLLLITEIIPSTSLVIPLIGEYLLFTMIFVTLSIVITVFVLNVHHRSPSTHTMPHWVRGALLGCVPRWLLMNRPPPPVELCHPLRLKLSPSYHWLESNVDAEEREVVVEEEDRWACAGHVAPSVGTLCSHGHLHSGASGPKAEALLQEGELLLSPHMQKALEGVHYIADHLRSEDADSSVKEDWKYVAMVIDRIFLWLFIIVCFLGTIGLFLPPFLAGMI
Procedure, shortened: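 Compounds first screened in duplicate at 25 uM, then actives re-tested in single-replicate dose series up to 50 uM. Binding measured as displacement of specific radioligand from neuroblastoma membrane receptors after 2 h, scintillation read on filters.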

Which results are given for `COc1ccc(C(c2ccc(OC)cc2)C(Cl)(Cl)Cl)cc1`?
outcome [1]: inactive; outcome [2]: inactive

Which outcome [3] does the source give for `COC(=O)c1ccccc1C(=O)OC` here?
The outcome was “inactive”.

With `CNC(=O)ON=CC(C)(C)SC` as the molecule, how does the outcome [4] read?
Its outcome is “inactive”.

Which AC50 [3] does the source give for `CCCCNC(=O)OCC#CI` here?
Its AC50 is 9.23 µM (active) and 12.3 µM (active).

`CCOP(=S)(OCC)SCn1c(=O)oc2cc(Cl)ccc21` was tested. Which outcome [4] did it give?
Its outcome is “inactive”.

How did the AC50 [2] turn out when `O=C(Nc1ccccc1)Nc1ccnc(Cl)c1` was run?
The AC50 was 32.3 µM (active).

What does the source list for `COC(=O)C(C)Oc1ccc(Oc2ccc(Cl)cc2Cl)cc1` (centres undefined)?
outcome [1]: inactive; outcome [3]: inactive

With `CCCCOC(=O)c1ccccc1C(=O)OCCCC` as the molecule, how does the outcome [5] read?
The outcome was “inactive”.

What about the outcome [2] of the same molecule?
The outcome was “inactive”.

Which outcome [6] does the source give for `CN(C)C(=S)SSC(=S)N(C)C` here?
The outcome was “inactive”.

Which results are given for `CO/C=C(/C(=O)OC)c1ccccc1Oc1cc(Oc2ccccc2C#N)ncn1`?
outcome [1]: inactive; AC50 [7]: 12.6 µM (active); outcome [7]: inactive; AC50 [8]: 26.4 µM (active); AC50 [2]: 6.66 µM (active); outcome [2]: inactive

With `C=CCC1=C(C)C(OC(=O)C2C(C=C(C)C)C2(C)C)CC1=O` (centres undefined) as the molecule, how does the outcome [9] read?
The outcome was “inactive”.

`Cc1ccc(-c2c(Cl)nc(C#N)n2S(=O)(=O)N(C)C)cc1` was tested. Which AC50 [10] did it give?
Its AC50 is 1.21 µM (active).

And the AC50 [4]?
The AC50 was 8.72 µM (active).

`CNC(=S)S` was tested. Which outcome [9] did it give?
Its outcome is “inactive”.

Which results are given for `CS/C(C)=N/OC(=O)N(C)SN(C)C(=O)O/N=C(\C)SC`?
AC50 [9]: 2.97 µM (active); AC50 [6]: 17.2 µM (active); outcome [2]: inactive

Which outcome [2] does the source give for `C#CCOS(=O)OC1CCCCC1Oc1ccc(C(C)(C)C)cc1` (centres undefined) here?
The outcome was “inactive”.

`C=CCC1=C(C)[C@@H](OC(=O)[C@@H]2[C@@H](C=C(C)C)C2(C)C)CC1=O` was tested. Which AC50 [1] did it give?
Its AC50 is 39.1 µM (active).

`CCNc1nc(Cl)nc(NCC)n1` was tested. Which outcome [5] did it give?
The outcome was “inactive”.

`CCOC(=O)CC(SP(=S)(OC)OC)C(=O)OCC` (centres undefined) was tested. Which outcome [6] did it give?
Its outcome is “inactive”.
